The values that follow come from PubChem BioAssay (NCI).

The panel holds about 83,000 compounds, 20% with a hit somewhere; the sample as a whole holds those more often.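 48-hour exposure, single concentration, 96-well plates; percent growth endpoint where 0 means no net growth. Active: below 10.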 A number with no mark means an inactive call. Calls of active or inactive are those of the source.

The subject of this test is HCT-116 colon. Description: NCI-60 one-dose screen, 48 h (100 = growth as untreated, 0 = no growth, -100 = all killed). As to conditions: 10 µM unless noted.
For `CC(C)(CO)N(CCO)CCO`, the growth is 106%.

Regarding `CCCCCCCCn1ccc2cc(NC(=O)Cn3cc(CN4CCCCCC4)nn3)ccc21`, the growth was -77.3% (active).

`COc1cc2cc(Oc3ccc(NC(=O)Nc4ccccc4)cc3)c(C)nc2cc1OCCN1CCCCC1`: the growth is 11.1%.

For `CN1CCN(CCCOC(=O)c2c3c(n4ccccc24)C(=O)c2ncccc2C3=O)CC1`, the growth was -29.5% (active).

Take `Cc1ccc2[nH]c(-c3ccc(S(C)(=O)=O)cc3)c(/C=N/N=C(N)N)c2c1`: the growth is 24.4%.

For the compound `COc1ccc(C/C(C)=C(\c2ccc(O)cc2)c2ccc(OCCN3CCCC3)cc2)cc1`, the growth is 93.8%.

Turning to `CC1(C)C2CC=C(/C=N/NC(=O)C3CCC(=O)N3)C1C2` (stereo not given), the growth was 108%.

Turning to `COc1ccc2cc(-c3ccc(-c4ccc(C(=N)N)s4)s3)ccc2c1`, the growth is -29.5% (active).

In the case of `Cc1nc2sc(C(=O)Nc3ccccc3)c(N)c2cc1C(=O)/C=C/c1ccccc1`, the growth is -66.9% (active).

Regarding `O=C1/C(=C/c2ccc(C(F)(F)F)cc2)COc2ccc(O)cc21`, the growth was 33.2%.

Turning to `Cc1[nH]c(C(=O)Nc2ccc(C(N)=O)cc2NC(C)C)c(Cl)c1Cl`, the growth was 81%.

As for `Oc1c(CN2CCCC2)cc(COCc2ccccc2)c2cccnc12`, the growth is 9.16% (active).

`CCCCCCCC/C=C\CCCCCCCCOc1ccccc1CC(=O)NCC[N+]1(C)CCCCC1`: the growth is 48.2%.

Turning to `O=C1Nc2ccc(F)cc2/C1=C\c1nc(-c2ccccc2F)n2ccccc12`, the growth is 44.2%.

Regarding `CN(C)Cc1ccc(C(=O)Nc2ccc3ncnc(Nc4ccc(Oc5cccc(F)c5)c(Cl)c4)c3c2)cc1`, the growth is -39.7% (active).

With `CCNC(=O)Oc1ccc(/C(=C(/C)Cc2ccc(OC)cc2)c2ccc(OCCN3CCCC3)cc2)cc1`, the growth was 44%.

As for `Cc1cscc(C)c1=S`, the growth was 61.2%.

Turning to `CC(=O)N/C(=C1/OC(C(O)C(O)C(O)CO)CN1C)[P+](c1ccccc1)(c1ccccc1)c1ccccc1` (stereo not given), the growth is 100%.

In the case of `COC(=O)c1c2c(n3ccc(C)cc13)C(=O)c1ccccc1C2=O`, the growth is 41.6%.

For `COc1cc2nc(Nc3cccc(F)c3)nc(Nc3cc(C)[nH]n3)c2cc1OC`, the growth was -68.2% [20 µM] (active).

For `CC1=CCC[C@@H]2C1(C)CC[C@H](C)[C@@]2(C)CC1=CC(=O)C(SC(C)(C)C)=CC1=O` (stereo not given in full), the growth is 64%.

Take `O=C(/C=C/c1cccc(Cl)c1)c1cccc(OCCCCOc2cccc(C(=O)/C=C/c3cccc(Cl)c3)c2)c1`: the growth is -13.7% (active).

Regarding `CCCNc1nc2ccccc2c2c(=O)c3cccc(Cl)c3sc12`, the growth is 72.4%.

Take `COc1cccc(Nc2ccnc3[nH]c4ccc([N+](=O)[O-])cc4c23)c1`: the growth is 24.5%.

With `CCOC(=O)CSc1nc2sc3c(c2c(=O)n1-c1ccc([N+](=O)[O-])cc1)CCCCC3`, the growth was 51.3%.

Consider `COc1cccc2c(N=NC(=O)c3ccc(S(N)(=O)=O)cc3)c(O)[nH]c12`, for which the growth was 99.4%.

For the compound `Clc1nccc2c(-c3csc(-c4c[nH]c5ccccc45)n3)c[nH]c12`, the growth is 39.7%.

With `COc1cc(/C=N/Nc2ccccc2F)cc(OC)c1OC`, the growth was 84.5%.

For `COc1ccc2c(c1)c(-c1nc(-c3cn(C)c4ncccc34)cs1)cn2CCO`, the growth is 74.2%.

Regarding `CS(=O)(=O)Cc1cnc(C2OCCO2)s1`, the growth was 98.8%.

For `COc1ccc(Nc2ncc(C(N)=O)c(NCCCNC(=O)C3CCC3)n2)cc1`, the growth is 54%.

In the case of `N#C/C(=C\c1ccc(-c2ccc(Cl)cc2)o1)c1ccc(Cl)cc1`, the growth was 12.7%.

As for `COc1cc(C(=O)/C=C/c2c(-c3cccs3)nc3ccccn23)cc(OC)c1OC`, the growth was -5.59% (active).

With `Fc1ccc(CNc2c3ccccc3nc3ccccc23)cc1`, the growth is 12.6%.

As for `COc1cc(Nc2c3ccc(Cl)cc3nc3ccc(OC)cc23)c2ncccc2c1`, the growth is 26%.

Consider `COc1cc(C2Cc3ncccc3-c3[nH]c(=O)c4cccnc4c32)cc(OC)c1OC` (stereo not given), for which the growth was 13.8%.

Regarding `CCc1ccc(CCC(=O)Nc2ncc(Cc3ccc(Cl)cc3)s2)o1`, the growth is 29.3%.

For the compound `N#Cc1c(-c2ccccc2)nc2c(c(-c3ccccc3)nn2-c2ccccc2)c1-c1ccc(N2CCOCC2)cc1`, the growth was 65.5%.

`COc1ccc(NC(=O)c2ccc(C(=O)Nc3ccc(OC)cc3OC)cc2)c(OC)c1`: the growth is 78.1%.

Regarding `CCN=C1C=CC(=C(c2ccc(N(C)C)cc2)c2ccc(N(C)C)cc2)c2ccccc21`, the growth is -51.6% (active).
